Laboratory results from the supplement of paper PMC9694430.
“And” between values parts separate entries of the source, which are not always exact repeats. Equal entries are not always repeated. Structures can show the parent of a compound that is named as a salt.

Tests used:
Experiment in all cases: thermal shift delta Tm vs DMSO control; higher = stronger stabilization (binding)
Details in all cases: 12.5 µM; protein concentration 2 µM
LOC_OS01G01410-cb001 = test system: LOC_OS01G01410-cb001
Procedure, shortened: (§1)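 The melting temperature shift given here is a triplicate mean, measured against protein that received only DMSO. Melting temperatures came from Boltzmann fits of differential scanning fluorimetry data on E. coli-expressed, purified rice kinase domain constructs. Each 19.5 μl well contained 2 μM kinase, 100 mM potassium phosphate pH 7.5, 150 mM NaCl, 10% glycerol, 5 × SYPRO Orange and compound in DMSO. Plates were scanned from 25°C to 95°C at 0.05°C/s.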

LOC_OS01G02750-cb003 = test system: LOC_OS01G02750-cb003
Procedure, shortened: as §1

LOC_OS01G10900-cb004 = test system: LOC_OS01G10900-cb004
Procedure, shortened: as §1

LOC_OS01G13800-cb001 = test system: LOC_OS01G13800-cb001
Procedure, shortened: as §1

LOC_OS01G14860-cb001 = test system: LOC_OS01G14860-cb001
Procedure, shortened: as §1

LOC_OS01G21960-cb002 = test system: LOC_OS01G21960-cb002
Procedure, shortened: as §1

LOC_OS01G39600-cb002 = test system: LOC_OS01G39600-cb002
Procedure, shortened: as §1

LOC_OS01G48390-cb002 = test system: LOC_OS01G48390-cb002
Procedure, shortened: as §1

LOC_OS01G51400-cb002 = test system: LOC_OS01G51400-cb002
Procedure, shortened: as §1

LOC_OS01G52050-cb004 = test system: T1, LOC_OS01G52050-cb004
T1 sequence (whole entry): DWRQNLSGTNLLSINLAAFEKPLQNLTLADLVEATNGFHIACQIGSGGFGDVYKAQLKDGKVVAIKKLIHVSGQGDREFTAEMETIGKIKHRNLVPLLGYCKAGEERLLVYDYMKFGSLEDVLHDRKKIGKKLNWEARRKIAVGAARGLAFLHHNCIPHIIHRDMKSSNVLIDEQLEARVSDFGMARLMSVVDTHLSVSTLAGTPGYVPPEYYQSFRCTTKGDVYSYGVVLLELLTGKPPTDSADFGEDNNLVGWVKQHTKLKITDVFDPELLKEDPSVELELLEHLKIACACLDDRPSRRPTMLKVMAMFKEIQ
Procedure, shortened: as §1

LOC_OS01G57100-cb003 = test system: LOC_OS01G57100-cb003
Procedure, shortened: as §1

LOC_OS01G60330-cb001 = test system: LOC_OS01G60330-cb001
Procedure, shortened: as §1

LOC_OS01G60700-cb002 = test system: LOC_OS01G60700-cb002
Procedure, shortened: as §1

LOC_OS01G63280-cb003 = test system: LOC_OS01G63280-cb003
Procedure, shortened: as §1

LOC_OS01G67340-cb003 = test system: LOC_OS01G67340-cb003
Procedure, shortened: as §1

LOC_OS01G70970-cb002 = test system: LOC_OS01G70970-cb002
Procedure, shortened: as §1

LOC_OS02G07810-cb001 = test system: LOC_OS02G07810-cb001
Procedure, shortened: as §1

LOC_OS02G08530-cb003 = test system: LOC_OS02G08530-cb003
Procedure, shortened: as §1

LOC_OS02G14120-cb001 = test system: LOC_OS02G14120-cb001
Procedure, shortened: as §1

LOC_OS02G17970-cb001 = test system: LOC_OS02G17970-cb001
Procedure, shortened: as §1

Compound | thermal shift delta Tm (LOC_OS01G01410-cb001) | thermal shift delta Tm (LOC_OS01G02750-cb003) | thermal shift delta Tm (LOC_OS01G10900-cb004) | thermal shift delta Tm (LOC_OS01G13800-cb001) | thermal shift delta Tm (LOC_OS01G14860-cb001) | thermal shift delta Tm (LOC_OS01G21960-cb002) | thermal shift delta Tm (LOC_OS01G39600-cb002) | thermal shift delta Tm (LOC_OS01G48390-cb002) | thermal shift delta Tm (LOC_OS01G51400-cb002) | thermal shift delta Tm (LOC_OS01G52050-cb004) | thermal shift delta Tm (LOC_OS01G57100-cb003) | thermal shift delta Tm (LOC_OS01G60330-cb001) | thermal shift delta Tm (LOC_OS01G60700-cb002) | thermal shift delta Tm (LOC_OS01G63280-cb003) | thermal shift delta Tm (LOC_OS01G67340-cb003) | thermal shift delta Tm (LOC_OS01G70970-cb002) | thermal shift delta Tm (LOC_OS02G07810-cb001) | thermal shift delta Tm (LOC_OS02G08530-cb003) | thermal shift delta Tm (LOC_OS02G14120-cb001) | thermal shift delta Tm (LOC_OS02G17970-cb001)
Cn1cnc2c(F)c(Nc3ccc(Br)cc3Cl)c(C(=O)NOCCO)cc21 [Selumetinib (AZD6244)] | 0.81 °C | -0.16 °C | 0.43 °C | 0.45 °C | 0.22 °C | 0.07 °C | 0.25 °C | 1.04 °C | 0.36 °C | 0.08 °C | 0.72 °C | 0.77 °C | 1.13 °C | -0.08 °C | -0.85 °C | 0.48 °C | 0.62 °C | 0.39 °C | 0.1 °C | 0.19 °C
CCCNC(=O)c1cn2ncnc(Nc3cc(C(=O)NC4CC4)ccc3C)c2c1C | 0.17 °C | 0.08 °C | -0.05 °C | -0.27 °C | 0.01 °C | -0.06 °C | 0.07 °C | -0.01 °C | 0.04 °C | 0.26 °C | 0.66 °C | 0.41 °C | 0.99 °C | 0.33 °C | 0.18 °C | 0.12 °C | 0.08 °C | 0.8 °C | 0.54 °C | -0.21 °C
Cc1ccc(CNc2ncnc3ccc(-c4ccc(CO)o4)cc23)o1 | 0.69 °C | 1.49 °C | 0.39 °C | -0.33 °C | 0.56 °C | 0.93 °C | 0.85 °C | 0.79 °C | 0.24 °C | 1.21 °C | 1.69 °C | 0.84 °C | 0.78 °C | 0.26 °C | -0.04 °C | 0.37 °C | 0.27 °C | 1.61 °C | 3.01 °C | 1.11 °C
Cc1ccc(Nc2nccc(N(C)c3ccc4c(C)n(C)nc4c3)n2)cc1S(N)(=O)=O [Pazopanib] | 2.16 °C | 0.45 °C | 1.67 °C | -0.48 °C | 0.04 °C | 0.56 °C | 1.25 °C | 4.34 °C | 0.23 °C | 0.91 °C | 0.76 °C | 3.85 °C | 1.11 °C | 0.59 °C | 0.96 °C | 0.44 °C | 0.68 °C | 1.82 °C | 3.43 °C | 0.74 °C
COc1cccc(-n2c(=O)[nH]c3cc(Cl)n(-c4ccc(-c5cccc(OC)c5O)cc4)c3c2=O)c1 | 0.44 °C | 1.69 °C | -0.02 °C | 0.72 °C | 0.13 °C | 0.8 °C | -0.12 °C | 1.54 °C | 0.69 °C | 0.03 °C | 1.57 °C | 1.05 °C | 0.6 °C | 0.13 °C | 0.2 °C | 0.23 °C | 0.79 °C | 0.98 °C | 0.81 °C | 0.69 °C
CS(=O)(=O)c1cccc(CNc2nc(Nc3ccc4c(c3)CCC(=O)N4)ncc2C(F)(F)F)c1 | 3.58 °C | 3.6 °C | 1.39 °C | -0.34 °C | 3.83 °C | 3.04 °C | 7.76 °C | 3.42 °C | 2.2 °C | 5.18 °C | 1.78 °C | 4.37 °C | 0.7 °C | 1.3 °C | 1.2 °C | 6.42 °C | 1.43 °C | 2.07 °C | 5.48 °C | 0.72 °C
CN(C)Cc1cccc(N/C(=C2\C(=O)Nc3cc(C(N)=O)ccc32)c2ccccc2)c1 | -0.11 °C | 0.69 °C | 1.98 °C | -0.09 °C | 0.65 °C | 0.45 °C | 0.07 °C | 0.48 °C | 0.08 °C | 0.86 °C | 0.28 °C | 1.3 °C | 0.57 °C | 0.43 °C | 0.19 °C | 0.87 °C | 0.75 °C | 1.55 °C | 1.2 °C | 0.67 °C
CC(C)S(=O)(=O)c1ccc2nccc(Nc3ccc4scnc4c3)c2c1 | 0.88 °C | 1.53 °C | 0.44 °C | 0.78 °C | 0.59 °C | 0.58 °C | 0.91 °C | 2.39 °C | 0.31 °C | 3.11 °C | 1.27 °C | 0.31 °C | 0.69 °C | 0.17 °C | 0.82 °C | 0.33 °C | -0.59 °C | 1.18 °C | 1.58 °C | 1.42 °C
Cc1cc([C@@H](C)Nc2ccccc2C(=O)O)c2nc(N3CCOCC3)cc(=O)n2c1 | 0.29 °C | 1.55 °C | 0.27 °C | 0.31 °C | 0.56 °C | 1.03 °C | 0.03 °C | 0.29 °C | 0.07 °C | 0.43 °C | 1.15 °C | 0.75 °C | 0.5 °C | 0.68 °C | -0.15 °C | 0 °C | 1.33 °C | 0.42 °C | -0.15 °C | 0.98 °C
O=C(NC1CCNCC1)c1n[nH]cc1NC(=O)c1c(Cl)cccc1Cl | 0.79 °C and -0.04 °C | 0.32 °C and 1.46 °C | 0.21 °C and 0.72 °C | -0.01 °C and 1.05 °C | 4.91 °C and 5.53 °C | 0.86 °C and 0.55 °C | -0.04 °C and 0.17 °C | 0.25 °C and 0.54 °C | -0.23 °C and 0.38 °C | -0.1 °C and 0.56 °C | 0.75 °C and 1.2 °C | 0.78 °C and 1.25 °C | 0.49 °C and 1.4 °C | 0.02 °C and 0.4 °C | -0.21 °C and 0.3 °C | 0.28 °C and 0.16 °C | 0.48 °C and 1.2 °C | 0.49 °C and 0.58 °C | -0.32 °C and 0.19 °C | 0.23 °C and 1.28 °C
COc1ccc(-c2cc3nccn3c(Nc3ncccc3C(N)=O)n2)cc1OC | 1.05 °C | 1.45 °C | 1.83 °C | 0.09 °C | 6.47 °C | 2.98 °C | 0.18 °C | 1.07 °C | 0.17 °C | 2.44 °C | 0.13 °C | 1.34 °C | 1.05 °C | 1.03 °C | 0.74 °C | 0.22 °C | 0.81 °C | 3.01 °C | 3.03 °C | 0.79 °C
CC#CC(=O)N1CC[C@@H](n2c(=O)n(-c3ccc(Oc4ccccc4)cc3)c3c(N)ncnc32)C1 [ONO-4059 (GS-4059) hydrochloride] | 0.39 °C | 0.39 °C | 0.14 °C | -0.37 °C | 0.23 °C | 0.04 °C | 0.11 °C | -0.2 °C | -0.08 °C | -0.56 °C | 0.49 °C | 0.71 °C | 0.99 °C | -0.08 °C | 0.27 °C | 0.11 °C | 0.05 °C | 0.27 °C | 0.04 °C | 0.51 °C
CO[C@H]1C[C@@H]2CC[C@@H](C)[C@@](O)(O2)C(=O)C(=O)N2CCCC[C@H]2C(=O)O[C@H]([C@H](C)C[C@@H]2CC[C@@H](OC(=O)C(C)(CO)CO)[C@H](OC)C2)CC(=O)[C@H](C)/C=C(\C)[C@@H](O)[C@@H](OC)C(=O)[C@H](C)C[C@H](C)/C=C/C=C/C=C/1C | 1 °C | 0.76 °C | 0.53 °C | 0.18 °C | 0 °C | 0.4 °C | 0.18 °C | 0.44 °C | 0.1 °C | 0.73 °C | 1.06 °C | 1.91 °C | 0.66 °C | 0.23 °C | -0.48 °C | 0.3 °C | 0.33 °C | 0.57 °C | 0.93 °C | 0.36 °C
